Laboratory results reported in PubChem BioAssay AID376 (PDSP, 2006).
Hit rate of the full screen: of about 2,000 compounds, about 250 (12%) were called active. The full list was thinned out, with actives kept by preference. Values without a mark were called inactive. Rule as the data show it: active = hERG blockade below about -20% or above about 20%; inactive = in between.

What follows are compounds tested against Voltage-gated inwardly rectifying potassium channel KCNH2 (Homo sapiens) (UniProt Q12809) (assay: KCNH2 potassium channel function modulators, cell-based (AID 376;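 also: 0% = buffer alone and 100% = reference blocker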)). Details: hERG-expressing cells, channel activity single-concentration screen; concentration not given here.
Chain of Voltage-gated inwardly rectifying potassium channel KCNH2 (Homo sapiens) (Q12809 whole entry, looked up): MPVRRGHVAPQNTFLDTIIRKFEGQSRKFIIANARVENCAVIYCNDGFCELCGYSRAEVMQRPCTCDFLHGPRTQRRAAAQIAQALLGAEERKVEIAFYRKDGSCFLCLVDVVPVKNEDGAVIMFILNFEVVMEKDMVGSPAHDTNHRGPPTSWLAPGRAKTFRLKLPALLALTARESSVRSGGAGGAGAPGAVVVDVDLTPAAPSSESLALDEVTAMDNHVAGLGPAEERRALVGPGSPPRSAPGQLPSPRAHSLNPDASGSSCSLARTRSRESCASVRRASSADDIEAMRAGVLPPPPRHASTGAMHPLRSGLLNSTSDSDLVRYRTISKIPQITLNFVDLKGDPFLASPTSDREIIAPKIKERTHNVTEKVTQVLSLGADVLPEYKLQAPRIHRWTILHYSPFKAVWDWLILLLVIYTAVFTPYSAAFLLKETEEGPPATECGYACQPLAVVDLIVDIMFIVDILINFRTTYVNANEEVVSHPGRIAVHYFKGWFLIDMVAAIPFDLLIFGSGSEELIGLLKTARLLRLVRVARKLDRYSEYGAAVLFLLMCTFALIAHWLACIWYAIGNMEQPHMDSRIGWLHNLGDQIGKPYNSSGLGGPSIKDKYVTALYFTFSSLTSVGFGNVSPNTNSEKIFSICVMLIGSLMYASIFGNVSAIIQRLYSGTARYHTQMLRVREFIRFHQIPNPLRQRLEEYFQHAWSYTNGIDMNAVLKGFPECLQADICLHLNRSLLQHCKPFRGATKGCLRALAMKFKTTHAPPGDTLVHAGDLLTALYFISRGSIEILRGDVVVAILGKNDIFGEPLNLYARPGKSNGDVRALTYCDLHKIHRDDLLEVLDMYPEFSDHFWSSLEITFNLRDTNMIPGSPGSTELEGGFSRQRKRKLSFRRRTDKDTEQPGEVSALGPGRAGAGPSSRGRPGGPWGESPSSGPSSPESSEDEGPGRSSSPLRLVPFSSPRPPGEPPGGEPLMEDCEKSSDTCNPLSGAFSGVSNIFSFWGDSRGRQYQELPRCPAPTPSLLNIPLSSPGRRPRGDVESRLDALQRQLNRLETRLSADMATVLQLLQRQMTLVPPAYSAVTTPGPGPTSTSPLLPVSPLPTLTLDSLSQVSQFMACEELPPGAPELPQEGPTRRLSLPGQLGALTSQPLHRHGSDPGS

Row | SMILES | hERG blockade
1 | O=C(Oc1ccc2c(c1)CN(Cc1ccccc1)CO2)c1ccccc1 | 13%
2 | C[N+](C)(C)c1nc(N)nc2c1ncn2C1OC(CO)C(O)C1O (configuration not stated) | 13.1%
3 | O=C(O)CSc1ccccc1C(=O)O | -2.77%
4 | OCCSCc1ccccc1 | -16.1%
5 | COc1ccc(C(=O)NN=C2C(=O)c3c(C)cc(C)cc3CC2(C)C)cc1 | 8.71%
6 | O=C1C(Cl)=C(Nc2ccc(S(=O)(=O)Nc3ccccn3)cc2)C(=O)c2ccccc21 | 9.57%
7 | O=c1[nH]c(SCc2c(Cl)c(Cl)c(Cl)c(Cl)c2Cl)nc(=S)[nH]1 | -9.32%
8 | O=c1[nH][nH]c(=S)c(=O)[nH]1 | 4.97%
9 | NC(Cc1cccc([N+](=O)[O-])c1)C(=O)O (configuration not stated) | 7.25%
10 | CCN(CC)CCN1c2ccccc2Sc2ccc3ccccc3c21 | 28.5% (active)
11 | O=c1c2ccccc2sc2c(CO)ccc(NCCN3CCCCC3)c12 | 46% (active)
12 | COc1ccc2cc1Oc1ccc(cc1)CC1c3c(cc(OC)c4c3Oc3cc5c(cc3O4)CCNC5C2)CCN1C (configuration not stated) | 79.4% (active)
13 | CN(C)C1C(=O)C(C(=O)NCN2CCCC2)=C(O)C2(O)C(=O)C3=C(O)c4c(O)cccc4C(C)(O)C3CC12 (configuration not stated) | 5.47%
14 | CC(N)C(N)=NO (configuration not stated) | -3.44%
15 | NC(N)=NNC(=O)C(=O)O | -3.63%
16 | Cn1c(CC(O)c2nc3ccccc3n2C)nc2ccccc21 (configuration not stated) | -5.68%
17 | COc1c(O)ccc2c1CN1CCc3cc4c(cc3C1C2)OCO4 (configuration not stated) | 22.7% (active)
18 | CC1CC2C3CCC4=CC(=O)C=CC4(C)C3(F)C(O)CC2(C)C1(O)C(=O)COP(=O)(O)O (configuration not stated) | -1.33%
19 | Oc1cc(O)c2c(c1)OC(c1ccc(O)c(O)c1)C(O)C2c1c(O)cc(O)c2c1OC(c1ccc(O)c(O)c1)C(O)C2 (configuration not stated) | 10.6%
20 | C(=Nc1ccc2c(c1)Cc1ccccc1-2)c1ccccn1 | -16.5%
21 | C[N+](C)(C)c1cc2c(nn1)Nc1ccccc1S2 | 43.5% (active)
22 | O=C1Oc2ccccc2C(=O)C1=CN1C(=O)NC(=Cc2ccccc2O)C1=O | 10.5%
23 | O=[N+]([O-])c1ccc(NN=C2c3ccccc3Cc3ccccc32)c([N+](=O)[O-])c1 | 8.87%

Row | SMILES | hERG blockade
24 | Cc1nc2cccc([N+](=O)[O-])c2n1CCCN(C)C | 3.79%
25 | c1ccc(SCCc2ccncc2)cc1 | 5.61%
26 | O=S(=O)(O)c1cc(S(=O)(=O)O)c2c(N=Nc3cccc4ccccc34)c(O)ccc2c1 | 14.2%
27 | NC(N)=NC(N)=Nc1ccc(C(=O)O)cc1 | -11%
28 | Clc1ccc(-c2noc(CN3CCCCC3)n2)cc1 | -11.3%
29 | Cc1cc(N2CCCCC2)nc2ccc(Cc3ccc4nc(N5CCCCC5)cc(C)c4c3)cc12 | 81.4% (active)
30 | N=c1ncn(CC=Cc2ccccc2)c2nc[nH]c12 | 15.2%
31 | NS(=O)(=O)c1cc2c(cc1Cl)=NC(CCC(=O)O)=NS=2(=O)O | -4.14%
32 | NC(=O)CS(=O)CC(N)C(=O)O (configuration not stated) | 5.23%
33 | CC(C(=O)c1ccccc1)C(c1ccccc1)N1CCOCC1 (configuration not stated) | -13.1%
34 | Cn1c(=O)c2[nH]c(C3CC(=O)CC(c4nc5c([nH]4)c(=O)n(C)c(=O)n5C)N3)nc2n(C)c1=O (configuration not stated) | -8.89%
35 | Cc1nc(CN2CCCCC2)c(O)c(=O)[nH]1 | -28.2% (active)
36 | CN(C)CCC=C1c2ccccc2C=Cc2ccccc21 | 15.1%
37 | CCCCn1cnc2c(SC)ncnc21 | -28.3% (active)
38 | O=C(O)c1nnsc1COCc1ccccc1 | 7.88%
39 | COC(=O)C1C(O)CCC2CN3CCc4c([nH]c5ccccc45)C3CC21 (configuration not stated) | 42.5% (active)
40 | Nc1nc(SCCc2ccccc2)c2[nH]cnc2n1 | -0.569%
41 | O=C(O)c1cccc2cccc(-c3cccc4cccc(C(=O)O)c34)c12 | -6.19%
42 | O=C(O)C(=Cc1ccncc1)c1cccc2ccccc12 | 0.772%
43 | O=C(O)C(Cc1ccnc2ccccc12)=NO | -22.9% (active)
44 | CSC(CC(=O)O)C(=O)O (configuration not stated) | -18%
45 | COc1cc2c3cc1Oc1c(OC)c(OC)cc4c1C(Cc1ccc(O)c(c1)Oc1ccc(cc1)CC3N(C)CC2)CN(C)C4 (configuration not stated) | 37.9% (active)
46 | CCCCNS(=O)(=O)c1n[nH]c(=O)[nH]c1=O | -14.2%

Row | SMILES | hERG blockade
47 | CN(C)CCCNc1ncnc2nc[nH]c12 | 3.18%
48 | O=C(O)C(Cc1cn[nH]n1)=NO | 7.89%
49 | O=C(O)CCCCn1ccc(=O)[nH]c1=O | -28% (active)
50 | O=C(O)C(Cc1c[nH]c2ccccc12)C(=O)NO (configuration not stated) | -0.439%
51 | Cc1cc(C(=O)CSC(=S)SC(C)(C)C)ccc1Cl | 8.12%
52 | Cc1c[n+](=O)c2ccccc2n1[O-] | -5%
53 | CC(C)C(=O)Cc1ccc2ccccc2n1 | -1.76%
54 | N=C(N)SCC(=O)O | 11%
55 | CC(N)C(C)Cc1ccccc1 (configuration not stated) | 8.67%
56 | CC(C)CC(N)C(=O)O (configuration not stated) | 6.02%
57 | NC(Cc1ccccc1)(C(=O)O)C(=O)O | -3.15%
58 | CC1(C)OCC(C2OC3OC(C)(C)OC3C2N)O1 (configuration not stated) | -5.67%
59 | O=S(=O)(O)c1cc(O)c2c(O)c(N=Nc3cccc4ccccc34)c(S(=O)(=O)O)cc2c1 | 9.29%
60 | O=C(O)CCn1cnc2c(=S)nc[nH]c21 | -35.8% (active)
61 | O=C(c1ccccc1)C(Nc1ccc2ccccc2c1)c1ccccc1 (configuration not stated) | 25.3% (active)
62 | c1cncc(CNCc2cccnc2)c1 | 5.77%
63 | CN1CCCC(C(=O)OCC(=O)C2(O)CCC3C4CCC5=CC(=O)CCC5(C)C4C(O)CC32C)C1 (configuration not stated) | 25.6% (active)
64 | O=C(O)C1C(C(=O)Nc2ccc3c(c2)Cc2ccccc2-3)C2(Cl)C(Cl)=C(Cl)C1(Cl)C2(Cl)Cl (configuration not stated) | 10.6%
65 | ON(CCc1ccccn1)Cc1ccccc1 | -7.89%
66 | O=C(O)CCc1nc(-c2ccccc2-n2cccc2)no1 | 5.65%
67 | O=C(O)c1cscc1Cc1cccs1 | -9.17%
